Data from PubChem BioAssay (Tox21).
Inconclusive results are not listed. Values without a mark were called inactive. Calls of active or inactive are those of the source. Calls follow the shape of the dose curve; as a rule, active = well fitted cell-killing curve with a large enough effect in the repeat runs; inconclusive = weak or mixed curves, or effect the other way; inactive = flat fitted curve, though single readings scatter.

assay: Human pregnane X receptor (PXR) small molecule agonists, qHTS cell viability counter screen (AID 1346977); settings: PXR-Luc HepG2 viability, CellTiter-Fluor, 24 h; series mostly up to 92.4 µM; activity change, negative = cytotoxicity: at the top concentration; also: nearly all actives have a fitted effect of over 50% in size
In short: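 In each well, the PXR reporter HepG2 line was checked for viability: CellTiter-Fluor reagent added 23hr post-dosing, fluorescence read after 1hr incubation at 37C.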
% is scaled to controls: 0 for no effect and ±100 for the full control effect; potency is read from the fitted curve at half-maximal effect.

SMILES	activity change, negative = cytotoxicity	Potency
CCOP(=S)(OCC)Oc1cc(C)nc(N(CC)CC)n1	12.3%	–
Cc1ccc([N+](=O)[O-])[c]2c1[O][Hg]2	–	6680 nM (active)
CC(=O)[O][Sn]([c]1ccccc1)([c]1ccccc1)[c]1ccccc1	–	306 nM (active)
C=C(C)C(=O)[O][Sn]([CH2]CCC)([CH2]CCC)[CH2]CCC	–	306 nM (active)
CNC(=O)/C=C(\C)OP(=O)(OC)OC	12.6%	–
CC(C)C(Nc1ccc(C(F)(F)F)cc1Cl)C(=O)OC(C#N)c1cccc(Oc2ccccc2)c1 (centres undefined)	0.0054%	–
N#Cc1ccc(N(CC(N)=O)CC(F)(F)F)cc1C(F)(F)F	1.54%	–
O=C(O)CCCCCCNC1c2ccccc2CCc2ccccc21	2.75% [at 42.5 µM]	–
C=CC(=O)[O][Sn]([CH2]CCC)([CH2]CCC)[CH2]CCC	–	686 nM (active)
NC(=O)C(Cl)Cl	0.334%	–
Cc1cccc(Cc2cnc[nH]2)c1C	-1.75% [at 42.5 µM]	–
N#CSCc1ccccc1	24%	–
CCOP(=O)(OCC)Oc1cc(C)nc(C(C)C)n1	12.3%	–
OCC(Br)CBr (centres undefined)	16.4%	–
N#CCCl	6.11%	–
C=CC(=C)C	-0.447%	–
CCn1cc[n+](C)c1 (tested in a mixture with another compound)	4.25%	–
CC(=O)[O][Pb]([c]1ccccc1)([c]1ccccc1)[c]1ccccc1	–	4330 nM (active)
CCCCc1ccccc1	-1.88%	–
CCNS(=O)(=O)C(F)(F)C(F)(F)C(F)(F)C(F)(F)C(F)(F)C(F)(F)C(F)(F)C(F)(F)F	-22.5%	–

SMILES	activity change, negative = cytotoxicity	Potency
Oc1ccc(Cl)c(Cl)c1	3.69%	–
O=C(Nc1ccc(F)cc1F)c1cccnc1Oc1cccc(C(F)(F)F)c1	-0.622%	–
ClC1(Cl)C2(Cl)C3(Cl)C4(Cl)C(Cl)(Cl)C5(Cl)C3(Cl)C1(Cl)C5(Cl)C24Cl (centres undefined)	8.5%	–
CC(C)=CCN1CC[C@@]2(C)c3cc(O)ccc3C[C@@H]1[C@@H]2C	–	17000 nM (active)
CC1CN1 (centres undefined)	1.54%	–
CC(C)c1c(CN(C)C(C)Cc2ccccc2)n(C)n(-c2ccccc2)c1=O (centres undefined)	-2.09% [at 42.5 µM]	–
Cc1nn(-c2cc(NS(C)(=O)=O)c(Cl)cc2Cl)c(=O)n1C(F)F	9.76%	–
CCC[CH2][Sn]([CH2]CCC)([CH2]CCC)[CH2]CCC	–	15400 nM (active)
O=S1(=O)OCC2C(CO1)C1(Cl)C(Cl)=C(Cl)C2(Cl)C1(Cl)Cl (centres undefined)	-26%	–
C[C@]12C/C(=C/O)C(=O)C[C@@H]1CC[C@@H]1[C@@H]2CC[C@@]2(C)[C@H]1CC[C@]2(C)O	-4.99% [at 42.5 µM]	–
[Cl][Hg][c]1ccccc1	–	1540 nM (active)
CCCCCON=O	5.42%	–
ClC(Cl)C(Cl)(Cl)Cl	-0.212%	–
COC(=O)/C=C(\C)OP(=O)(OC)OC	1.07%	–
CCCCC(CC)COC(=O)c1ccccc1C(=O)OCC(CC)CCCC (centres undefined)	8.53%	–
O=C(Cl)c1ccccc1F	14%	–
CC1(C)[C@H](/C=C2\CCSC2=O)[C@@H]1C(=O)OCc1coc(Cc2ccccc2)c1	-3.27%	–
CCCCN(CCCC)C(=S)S	27.4%	–
CCCN	-0.241%	–
